Compounds with a hit are over-represented: about 2.2% of the library has one in this group of screens.
VACV Venus inh: vaccinia inhibition (Venus reporter) | Vaccinia virus Venus reporter expression, fluorescence | Potency, µM (highest dose often 36.5 µM), inactives show at the highest dose activity change, negative = inhibition, hits mostly inhibitors | 0.46% of 330,000 active; calls by dose curve; tested in A549 cells; further: nearly all actives have a fitted effect of over 30% in size
Giardia FBPA inh: Giardia lamblia aldolase inhibition. purified Giardia FBPA. Potency, µM (doses to about 59.6 µM), for inactives: at the top dose activity, negative = inhibition, hits mostly inhibitors. 0.71% of 290,000 active. AID 2451; active means well fitted inhibition curve with a large enough effect; inconclusive means small, poorly fitted or top-dose-only effect, or effect the other way; further: nearly all actives have a fitted effect of over 55% in size
Target sequence (A8B2U2 whole entry, looked up): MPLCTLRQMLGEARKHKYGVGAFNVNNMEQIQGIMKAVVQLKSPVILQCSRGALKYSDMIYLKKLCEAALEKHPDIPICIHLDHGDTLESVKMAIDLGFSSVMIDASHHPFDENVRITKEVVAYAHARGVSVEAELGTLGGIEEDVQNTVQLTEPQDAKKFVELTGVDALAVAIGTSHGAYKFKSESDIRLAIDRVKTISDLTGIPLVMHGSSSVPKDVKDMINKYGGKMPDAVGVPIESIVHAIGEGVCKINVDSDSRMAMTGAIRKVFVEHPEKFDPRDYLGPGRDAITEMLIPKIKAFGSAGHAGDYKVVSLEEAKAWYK
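Giardia FBPA (40 nM reagent) was preincubated 10 min at RT with compound (up to 57.5 uM final), then substrate plus GAPDH/TPI/NAD/arsenate coupling system with diaphorase/resazurin was added; resorufin fluorescence (525/598 nm) was read after 20 min.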
VACV mCherry inh: vaccinia inhibition (mCherry reporter). Vaccinia virus mCherry reporter infection, fluorescence. 0.63% of 310,000 active. Potency, µM (doses to about 36.5 µM), without a hit: top-dose activity change, negative = inhibition, actives largely listed as inhibitors. AID 720579; calls by dose curve; tested in A549 cells; further: nearly all actives have a fitted effect of over 35% in size
FMDV antiviral: foot and mouth disease virus antiviral activity. FMDV antiviral cell-based qHTS. Potency, µM (highest dose often 57.9 µM), without a hit: top-dose activity change, negative = inhibition, actives largely listed as inhibitors. 1.2% of 410,000 active. AID 1159524; calls by dose curve; tested in HEK293T cells; further: read-out not given here; nearly all actives have a fitted effect of over 45% in size
* marks the source's active call; other numbers are inactive results; i = inactive; u = inconclusive; x = no result given; [ ] = another dose, or the depositor's remark. On the % scale 0 is the no-effect control and ±100 the full control effect; potency means the concentration at half of the fitted maximal effect.

SMILES	VACV Venus inh	Giardia FBPA inh	VACV mCherry inh	FMDV antiviral
COc1cc(CN2CCOc3ccc(CN4CCC(O)(c5cccnc5)CC4)cc3C2)cc(OC)c1	4%	x	-17%	5%
Cc1ccc2oc(-c3cccc(NC(=O)COc4ccc(Cl)cc4)c3C)nc2c1	-12%	x	i	x
C=CCC(C)(O)C(=O)OCC (stereo not drawn)	x	5%	x	x
COCc1c(C(=O)Nc2ccc3nc(N4CCOCC4)sc3c2)oc2ccccc12	-26%	x	u	25µM*
CCCCC[C@H](O)/C=C/C1C(=O)C=C[C@H]1C/C=C\CCCC(=O)OC (stereo partly drawn)	15%	x	-11%	25µM*
Cc1nnnn1/C(=C\c1ccccc1)C(=O)OCC(=O)NC(C)(C)C	-28%	2%	u	18µM*
CN[C@H]1C[C@@H](N)[C@H](O)[C@@H](O[C@@H]2O[C@H](CO)[C@H](O)[C@@H]3OC4(O[C@H]23)O[C@H](C(N)CO)[C@H](O)[C@H](O)[C@H]4O)[C@@H]1O (stereo partly drawn)	-6%	x	-8%	9%
Cc1cc2c(cc1NS(=O)(=O)c1ccc(F)cc1)n(C)c(=O)c(=O)n2C	1%	x	15%	-6%
O=C(O)COc1ccc(OCCNC[C@H](O)COc2ccccc2)cc1	-3%	x	-11%	-13%
CCOc1ccc(CCNC(=O)c2ccc(CNS(=O)(=O)c3ccccc3)cc2)cc1OCC	-19%	8%	-13%	28µM*
Cc1ccc(CN2CCc3nnc(C(C)NC(=O)c4cc(F)ccc4F)n3CC2)o1 (stereo not drawn)	0%	x	i	-6%
O=C(NCCN1Cc2ccccc2OC(c2ccsc2)C1)c1ccc2[nH]ccc2c1 (stereo not drawn)	1%	x	-15%	1%
O=C(Nc1nc2ccccc2s1)C1CCN(S(=O)(=O)c2cc([N+](=O)[O-])ccc2Cl)CC1	x	-21%	x	35µM*
CCOC(=O)[C@]12CCC=C1N(Cc1cccc3ccccc13)C(=O)[C@H](CC(=O)NCc1ccc(OC)c(OC)c1)C2	u	x	-11%	35µM*
O=C(NN=Cc1ccccc1)NN=Cc1ccccc1	5%	x	-9%	31%
CC[C@H](C)[C@H](NC(=O)[C@H](Cc1ccc(O)cc1)NC(=O)[C@@H](NC(=O)[C@H](CCCN=C(N)N)NC(=O)[C@@H](N)CC(=O)O)C(C)C)C(=O)N[C@@H](Cc1ccc(N)cc1)C(=O)N1CCC[C@H]1C(=O)N[C@@H](Cc1ccccc1)C(=O)O	x	2%	x	x
COc1ccc(NC(=O)/C(Cl)=C(/Cl)S(=O)Cc2ccc(Cl)cc2)cn1 (stereo not drawn)	7.9µM*	-5%	5.6µM*	8.9µM*
CC1CCCN(c2ncnc3c2cnn3-c2ccc(F)cc2)C1 (stereo not drawn)	0%	x	7%	18µM*
Cc1cc(C)nc(N2CCC(C(=O)N3CCN(c4cc(Cl)ccc4C)CC3)CC2)n1	x	-1%	x	28µM*
Cc1ccc(CNc2nc(CN3CCSCC3)nc3ccccc23)o1	-8%	x	-18%	39%
O=C(CCl)N(C/C=C/c1ccccc1)c1ccc2c(c1)OCCO2	-25%	-29%	-6%	25µM*
O=c1[nH]c2ccccc2c(O)c1SCCO	-22%	u	i	-7%
O=C(NCC1CCCO1)C(=Cc1cccc([N+](=O)[O-])c1)C(=O)NCC1CCCO1 (stereo not drawn)	u	12%	13µM*	u
Cc1cccnc1-c1cccc2c1OC(CNC(=O)/C=C/c1cccs1)C2 (stereo not drawn)	4%	x	-6%	-16%
CCN1CCCC1CNC(=O)c1cnn(-c2nccc(-c3ccco3)n2)c1C1CC1 (stereo not drawn)	-12%	x	0%	-6%
SMILES	VACV Venus inh	Giardia FBPA inh	VACV mCherry inh	FMDV antiviral
CC1=C(O)C(=O)[C@H]2O[C@@H]2C1=O	x	u	x	11%
O=C(Nc1ccc(N2CCN(c3ncccc3C(F)(F)F)CC2)nc1)c1cccs1	20µM*	-9%	14µM*	13µM*
CC(C)C[C@@H](CN1CCCC1CN1C(=S)NC[C@@H]1Cc1ccc(O)cc1)N1C[C@H](Cc2ccc(O)cc2)N(CC2CCCCC2)C1=S (stereo partly drawn)	10µM*	x	u	u
CS(=O)(=O)c1nc(-c2ccccc2)cc(C(F)(F)F)n1	u	6%	14µM*	7.9µM*
Cc1cc(N2CCN(C(=O)c3ccco3)CC2)c2ccccc2n1	x	0%	x	-9%
O=C(Nc1ccc(Cl)c(Cl)c1)Nc1ccc(N2CCCC2)c(S(=O)(=O)Nc2ccccc2Cl)c1	11µM*	-1%	13µM*	-3%
COc1ccc(CNC(=O)C(c2ccncc2)N(C(=O)Cc2cccs2)c2ccccc2)cc1 (stereo not drawn)	11%	3%	i	-4%
COc1ccc(CNC(=O)[C@H](C)N2C(=O)N3CCc4c([nH]c5ccccc45)[C@@]3(C)C2=O)cc1OC	-19%	8%	-21%	32µM*
CN(C)c1ccc(/C=C2\N=C(c3ccc(Cl)c([N+](=O)[O-])c3)NC2=O)cc1	4%	0%	-8%	-7%
Oc1ccc2ccccc2c1C=NC12CN3CCN(CN(C3)C1)C2	-5%	14µM*	i	u
CC[C@H](C)[C@H](NC(=O)[C@H](Cc1ccc(O)cc1)NC(=O)[C@@H]1CCCN1C(=O)[C@@H](N)CCCN=C(N)N)C(=O)N[C@@H](CC(C)C)C(=O)O	x	4%	x	x
O=C(Nc1ccc2nc(SCC(=O)N3CCOCC3)sc2c1)c1cccc(Cl)c1	-15%	x	-5%	u
O=[N+]([O-])c1ccc(S(=O)(=O)N2CCn3cccc3C2c2ccccc2F)cc1 (stereo not drawn)	u	x	11µM*	u
COc1cc(/C=C/CN2CCOc3ccc(C(O)c4cccnc4)cc3C2)ccc1O (stereo not drawn)	-7%	x	-14%	-16%
C=CCN1c2ccccc2[C@]23C[C@@H](C(=O)OC)N(S(=O)(=O)CCCC)C2=NC(C(=O)OC)=C(C(=O)OC)[C@H]13	x	4%[12.9 µM]	x	x
COc1ccc(C2NC(=O)c3ccccc3N2)cc1OC (stereo not drawn)	-9%	-8%	-14%	8%
CC1=C(C)/C(=N\OS(=O)(=O)c2ccc(C)cc2)C=CC1=O	-15%	4µM*	-8%	20µM*
COc1cc(C2CC(=O)c3cnc(N4CCN(Cc5ccccc5)CC4)nc3C2)cc(OC)c1OC (stereo not drawn)	-14%	-9%	u	16µM*
O=C(N[C@@H](Cc1ccccc1)C(=O)Nc1ccc(F)cc1)C1CCNCC1	-15%	x	-12%	-15%
CNC(=O)c1sc(N2N=C3/C(=C/c4ccccc4)CCCC3C2c2ccccc2)nc1C (stereo not drawn)	x	-10%	x	u
COc1ccc(C2(O)CCN(CC(=O)Nc3nc(-c4ccccc4)cs3)CC2)cc1	-21%	-6%	u	28µM*
COc1ccc(C=CC(=O)c2ccc(OCc3ccccc3)c(OC)c2)cc1OC	11µM*	x	28µM*	u
CCCCC(CC)COC(=O)c1ccc(N(C)C)cc1 (stereo not drawn)	-17%	x	-7%	0%
Cc1ccc(Cc2cnc(N3C(=N)SC(C)C3=O)s2)cc1 (stereo not drawn)	-25%	u	-33%	-20%
Cc1noc(C)c1-c1ccc2ncnc(NCc3cccn3C)c2c1	x	-2%	x	x
CCCN1CNc2c(c(=O)[nH]c(=S)n2CCc2cccs2)C1	-16%	x	i	x
Cc1nc(NCc2c(C)nn(C)c2Cl)sc1-c1ccn(CC2COc3ccccc3O2)n1 (stereo not drawn)	-13%	x	-24%	u
COc1ccc(C=C2CS(=O)(=O)CC(=Cc3ccc(OC)cc3)C2=O)cc1	u	x	u	13µM*
Cc1ccc(NC(=O)c2cc(S(=O)(=O)N3CCc4ccccc43)cn2C)cc1	-16%	6%	-23%	u
O=C(C=P(c1ccccc1)(c1ccccc1)c1ccccc1)c1ccccc1-c1ccccc1C(=O)C=P(c1ccccc1)(c1ccccc1)c1ccccc1	3.5µM*	x	u	20µM*
